# Measured values as given in the antibiotic and cytotoxicity screens of Wong et al. (2023).
# Screen size: about 39,000 compounds; about 1,500 (3.8%) were called active. Shown is part of a subset that was picked to be rich in actives.
# Test system: HSkMC (human skeletal muscle cells)
# Assay: cytotoxicity call (relative viability < 0.9)
# Details: 10 µM
row,Compound,cytotoxicity call
1,C[C@H](CO)N1C[C@H](C)[C@@H](CN(C)Cc2ccc(Cl)c(Cl)c2)Oc2ccc(NS(=O)(=O)c3ccc(Cl)cc3)cc2CC1=O,inactive
2,O=C(N[C@H]1CC=CC[C@H](CC(=O)N(CCO)Cc2ccccc2)C(=O)N[C@@H](Cc2ccccc2)COC1=O)OCC1c2ccccc2-c2ccccc21,active
3,C[C@@H]1CCCCO[C@@H](CN(C)S(=O)(=O)c2cccs2)[C@H](C)CN([C@@H](C)CO)C(=O)c2cc(NC(=O)CCC(F)(F)F)ccc2O1,inactive
4,C=CCC[C@@H](Cc1ccc(F)cc1)C(=O)OC[C@@H](Cc1c[nH]c2ccccc12)NC(=O)[C@H](CC=C)CC(=O)N(CCO)Cc1ccccc1,active
5,Cc1ncc(CO)c(/C=N/O)c1O,inactive
6,Cc1c2occ(C(C)(C)C)c2cc2c3c(c(=O)oc12)CCCC3,inactive
7,COc1cccc(NC(=O)N(C)C[C@H]2Oc3cc(C#Cc4ccncc4)ccc3S(=O)(=O)N([C@H](C)CO)C[C@@H]2C)c1,inactive
8,Cc1noc(C)c1S(=O)(=O)N(C)C[C@H]1Oc2ccc(NS(=O)(=O)c3ccccc3)cc2C(=O)N([C@@H](C)CO)C[C@H]1C,inactive
9,Cc1ccc(S(=O)(=O)N(C)C[C@H]2Oc3ccc(NC(=O)CCCN(C)C)cc3CC(=O)N([C@H](C)CO)C[C@@H]2C)cc1,inactive
10,COc1ccc(NC(=O)N(C)C[C@@H]2Oc3c(NC(=O)c4cc(C)nn4C)cccc3C(=O)N([C@H](C)CO)C[C@H]2C)cc1,inactive
11,C[C@H]1CN([C@@H](C)CO)C(=O)c2cc(NS(=O)(=O)c3ccc(F)cc3)ccc2O[C@H]1CN(C)Cc1ccc(Cl)c(Cl)c1,inactive
12,COc1cc2c(N3CCN(C(=O)Nc4ccc(OC(C)C)cc4)CC3)ncnc2cc1OCCCN1CCCCC1,inactive
13,C[C@H](CO)N1C[C@H](C)[C@@H](CN(C)CC2CC2)OCCCC[C@H](C)Oc2ccc(NC(=O)Nc3cccc4ccccc34)cc2C1=O,inactive
14,C=CC(=O)NCCCCNC(=O)C=C,inactive
15,COc1ccc(S(=O)(=O)N(C)C[C@@H]2Oc3c(NS(=O)(=O)c4ccc(C)cc4)cccc3C(=O)N([C@@H](C)CO)C[C@@H]2C)cc1,inactive
16,CO[C@H]1O[C@H](CO)[C@@H](OC(=O)Nc2cccc(F)c2)[C@H](OC(=O)Nc2ccccc2-c2ccccc2)[C@H]1OC(=O)Nc1ccccc1-c1ccccc1,active
17,Cc1ccc2c(=O)c3ccccc3n(CCCN)c2c1C,inactive
18,C[C@H](CO)N1C[C@H](C)[C@H](CN(C)S(C)(=O)=O)OCCCC[C@H](C)Oc2ccc(NC(=O)CCCN(C)C)cc2C1=O,inactive
19,CCCCC1C(=O)N(c2ccccc2)N(c2ccc(O)cc2)C1=O (stereo unspecified),inactive
20,C[C@@H]1CCCCO[C@@H](CN(C)Cc2ccccc2)[C@H](C)CN([C@H](C)CO)C(=O)c2cc(NC(=O)Nc3cccc4ccccc34)ccc2O1,inactive
21,COc1ccc(NC(=O)N(C)C[C@@H]2OCCCC[C@H](C)Oc3ccc(NC(=O)Nc4ccc(C(F)(F)F)cc4)cc3C(=O)N([C@H](C)CO)C[C@@H]2C)cc1,inactive
22,C[C@@H]1CCCCO[C@H](CN(C)S(=O)(=O)c2cccs2)[C@@H](C)CN([C@@H](C)CO)C(=O)c2cc(NC(=O)Nc3cccc4ccccc34)ccc2O1,inactive

row,Compound,cytotoxicity call
1,C[C@@H]1CN([C@H](C)CO)C(=O)c2c(c3ccccc3n2C)-c2ccccc2CO[C@@H]1CN(C)C(=O)[C@H](C)c1ccccc1,active
2,C[C@@H]1CCCCO[C@@H](CN(C)C(=O)Cc2ccccc2)[C@@H](C)CN([C@H](C)CO)C(=O)c2cc(NC(=O)Nc3ccc(C(F)(F)F)cc3)ccc2O1,inactive
3,C=CC[C@H](CC(=O)N(CCO)Cc1ccccc1)C(=O)N[C@@H](COC(=O)[C@@H](CC=C)Cc1ccc(F)cc1)Cc1c[nH]c2ccccc12,active
4,CCc1cc(=O)oc2c(C)c(O[C@@H]3O[C@H](CO)[C@@H](O)[C@H](O)[C@H]3O)ccc12,active
5,CN(C)CCCCNC(=O)[C@H]1C[C@H]2C(=O)N[C@@H](Cc3ccccc3)C(=O)N2[C@H]1c1cccc(OCCO)c1,inactive
6,C[C@@H]1CN([C@H](C)CO)C(=O)c2c(c3ccccc3n2C)-c2ccccc2CO[C@H]1CN(C)C(=O)c1cc(Cl)cc(Cl)c1,active
7,Cn1cc(N2C[C@]3(COCCN(C(=O)C4CC4)C3)OCC2=O)cn1,inactive
8,COc1ccc(NC(=O)N(C)C[C@H]2OCCCC[C@H](C)Oc3ccc(NC(=O)c4ccccc4)cc3C(=O)N([C@@H](C)CO)C[C@@H]2C)cc1,inactive
9,C[C@H]1CN([C@@H](C)CO)C(=O)c2cc(NC(=O)Nc3ccc(C(F)(F)F)cc3)ccc2O[C@@H]1CN(C)C(=O)Nc1ccccc1,inactive
10,C[C@H](CO)N1C[C@H](C)[C@H](CN(C)C(=O)Nc2ccc(-c3ccccc3)cc2)OCc2ccccc2-c2c(n(C)c3ccccc23)C1=O,active
11,C[C@@H]1CN([C@H](C)CO)C(=O)c2cccc(NC(=O)Nc3ccc(C(F)(F)F)cc3)c2O[C@H]1CN(C)Cc1ccccc1,inactive
12,C[C@@H]1CN([C@H](C)CO)C(=O)c2cccc(NC(=O)Nc3ccc(F)cc3)c2O[C@H]1CN(C)C(=O)Nc1ccc(C(F)(F)F)cc1,inactive
13,O=C(N[C@@H](c1ccccc1)c1ccc2ccccc2n1)C1CCN(CCOc2ccc(Cl)cc2)CC1,inactive
14,COc1ccc(S(=O)(=O)N(C)C[C@H]2Oc3ccc(NS(=O)(=O)c4cn(C)cn4)cc3CC(=O)N([C@@H](C)CO)C[C@@H]2C)cc1,inactive
15,C[C@@H]1CN([C@H](C)CO)C(=O)c2cc(NS(=O)(=O)c3cccs3)ccc2O[C@@H]1CN(C)CC1CC1,inactive
16,CC(C)NC(=O)Nc1cccc2c1O[C@H](CN(C)Cc1ccc3c(c1)OCO3)[C@@H](C)CN([C@H](C)CO)C2=O,inactive
17,O=C(C[C@@H]1CC[C@@H]2[C@H](COC[C@@H](O)CN2C(=O)c2ccc3c(c2)OCO3)O1)NCCN1CCCC1,inactive
18,Cc1cc(C(=O)Nc2cccc3c2O[C@@H](CN(C)Cc2ccc(C(=O)O)cc2)[C@@H](C)CN([C@@H](C)CO)C3=O)n(C)n1,inactive
19,O=c1[nH]c(=O)n([C@H]2C[C@H](O)[C@@H](CO)O2)cc1C(F)(F)F,inactive
20,O=C(N[C@H]1CC=CC[C@H](CC(=O)N(CCO)Cc2ccccc2)C(=O)N[C@H](Cc2ccccc2)COC1=O)OCC1c2ccccc2-c2ccccc21,inactive
21,COc1ccc(NC(=O)Nc2ccc3c(c2)C(=O)N([C@@H](C)CO)C[C@H](C)[C@H](CN(C)CC2CCCCC2)OCCCC[C@H](C)O3)cc1,inactive
22,C[C@H](CO)N1C[C@H](C)[C@@H](CN(C)C(=O)Nc2cccc3ccccc23)OCCCC[C@H](C)Oc2ccc(NC(=O)C3CCCCC3)cc2C1=O,inactive

row,Compound,cytotoxicity call
1,CC(C)NC(=O)N(C)C[C@@H]1Oc2ccc(NS(=O)(=O)c3cn(C)cn3)cc2C(=O)N([C@@H](C)CO)C[C@@H]1C,inactive
2,O=C(CN1CCOCC1)NCC[C@H]1CC[C@H](NC(=O)c2ccccc2F)[C@H](CO)O1,inactive
3,C[C@@H]1CN([C@H](C)CO)C(=O)c2cccc(NC(=O)Nc3ccc(F)cc3)c2O[C@@H]1CN(C)Cc1ccc(Cl)c(Cl)c1,inactive
4,C[C@@H]1CN([C@@H](C)CO)C(=O)c2cc(-c3cccc(C(=O)N(C)C)c3)cnc2O[C@@H]1CN(C)S(=O)(=O)c1cccc(F)c1,inactive
5,C[C@@H]1CN([C@@H](C)CO)C(=O)CCCn2cc(nn2)CO[C@H]1CN(C)C(=O)Nc1cccc(Oc2ccccn2)c1,inactive
6,OCc1ccccc1-c1ccccc1,inactive
7,C[C@@H]1CN([C@H](C)CO)C(=O)Cc2cc(NC(=O)Nc3ccccc3)ccc2O[C@@H]1CN(C)Cc1ccc(Oc2ccccc2)cc1,active
8,C[C@@H]1CN([C@H](C)CO)C(=O)c2cc(NS(=O)(=O)c3cn(C)cn3)ccc2O[C@H]1CN(C)Cc1ccc2c(c1)OCO2,inactive
9,Cc1cc(C(=O)Nc2cccc3c2O[C@H](CN(C)Cc2ccc4c(c2)OCO4)[C@@H](C)CN([C@@H](C)CO)C3=O)n(C)n1,inactive
10,COc1ccc(CN(C)C[C@H]2OCCCC[C@H](C)Oc3ccc(NS(=O)(=O)c4cccs4)cc3C(=O)N([C@@H](C)CO)C[C@@H]2C)cc1,inactive
11,Cc1ccc(-c2nn[nH]n2)n1C,inactive
12,O=C(Nc1ccc(F)cc1)N[C@@H]1C[C@@H]2O[C@H](CO)CC[C@@H]2O[C@@H]1CCc1ccc(-c2ccccc2)cc1,inactive
13,COc1ccc(CN(C)C[C@H]2Oc3ccc(NS(C)(=O)=O)cc3C(=O)N([C@@H](C)CO)C[C@H]2C)cc1,inactive
14,C[C@@H]1CCCCO[C@@H](CN(C)C(=O)CCC(F)(F)F)[C@@H](C)CN([C@@H](C)CO)C(=O)c2cc(NC(=O)CCC(F)(F)F)ccc2O1,inactive
15,C[C@@H]1CCCCO[C@@H](CN(C)Cc2ccc(C(F)(F)F)cc2)[C@H](C)CN([C@H](C)CO)C(=O)c2cc(NS(=O)(=O)c3ccc(Cl)cc3)ccc2O1,active
16,Cc1ccc(S(=O)(=O)N(C)C[C@@H]2Oc3c(NC(=O)Nc4ccc(C(F)(F)F)cc4)cccc3C(=O)N([C@H](C)CO)C[C@H]2C)cc1,inactive
17,C[C@@H]1CN([C@H](C)CO)C(=O)c2cc(NC(=O)c3ccncc3)ccc2O[C@@H](C)CCCCO[C@@H]1CN(C)C(=O)C1CCCCC1,inactive
18,CC(C)C[C@H]1NC(=O)[C@@H](CCCN)NC(=O)[C@H](C(C)C)NC(=O)[C@H]2CCCN2C(=O)[C@@H](Cc2ccccc2)NC(=O)[C@@H](CC(C)C)NC(=O)[C@@H](CCCN)NC(=O)[C@H](C(C)C)NC(=O)[C@H]2CCCN2C(=O)[C@@H](Cc2ccccc2)NC1=O,active
19,c1ccc(CNc2ccc3c(ccc4c5ccccc5[nH]c34)n2)cc1,active
20,CCCCCCOC(=O)/N=C(/N)c1ccc(NCc2nc3cc(C(=O)N(CCC(=O)OCC)c4ccccn4)ccc3n2C)cc1,active
21,CCCN1C(C)=C(C(=O)OC)[C@@H](c2cccc([N+](=O)[O-])c2)C(C(=O)ON2CCC(c3ccccc3)(c3ccccc3)CC2)=C1C,active
22,Cc1ccc(S(=O)(=O)Nc2ccc3c(c2)C(=O)N([C@H](C)CO)C[C@@H](C)[C@H](CN(C)Cc2ccc(Oc4ccccc4)cc2)O3)cc1,active
